# Measurements published in paper PMC11062922 (Nature Chemical Biology, 2023).
# Where two headings read alike, the source gives them in different places.
# Tests used:
# Parameters in all cases: species or system human, MV4-11 + K-562 + COLO205 + SK-N-BE2 + OVCAR-8
# CSNK1A1 = conditions: read-out: apparent Kd, n = 1
# MAPK10 = conditions: read-out: apparent Kd, n = 1
# MAPK8 = conditions: read-out: apparent Kd, n = 1
# PIP4K2C = conditions: read-out: apparent Kd, n = 1
# ROCK2 = conditions: read-out: apparent Kd, n = 1
# STK16 = conditions: read-out: apparent Kd, n = 1
# RPS6KB1 = conditions: read-out: apparent Kd; compound concentrations: 100 nM and 1000 nM (sheet 'Samples'), CATDS: 8.2773531247457094E-2; n = 1
# CSNK1D = conditions: read-out: apparent Kd, compound concentrations: 100 nM and 1000 nM (sheet 'Samples'), n = 1
# FER = conditions: read-out: apparent Kd, n = 1
# MARK2 = conditions: read-out: apparent Kd, compound concentrations: 100 nM and 1000 nM (sheet 'Samples'), n = 1
# PKN2 = conditions: read-out: apparent Kd, compound concentrations: 100 nM and 1000 nM (sheet 'Samples'), n = 1
# PRKAA1 = conditions: read-out: apparent Kd, n = 1
# PRKCA = conditions: read-out: apparent Kd; compound concentrations: 100 nM and 1000 nM (sheet 'Samples'), CATDS: 8.97994124779509E-3; n = 1
# PRKCQ = conditions: read-out: apparent Kd, n = 1
# STK3 = conditions: read-out: apparent Kd, compound concentrations: 100 nM and 1000 nM (sheet 'Samples'), n = 1
# TNIK = conditions: read-out: apparent Kd, compound concentrations: 100 nM and 1000 nM (sheet 'Samples'), n = 1
# PIK3CD = conditions: read-out: apparent Kd, n = 1
# ERCC2 = conditions: read-out: apparent Kd, n = 1
# [1] = compound concentrations:100 nM and 1000 nM (sheet 'Samples')
structure (smiles),measurement,setting,value
CN(C)CC(O)COc1ccc(Nc2nccc(-c3cnn4nc(N5CCOCC5)ccc34)n2)cc1 (stereo not shown) [GW767488X],potency estimated from few doses,CSNK1A1; [1],1250 nM
same,potency estimated from few doses,MAPK10; [1],107 nM
same,potency estimated from few doses,MAPK8; [1],127 nM
same,potency estimated from few doses,PIP4K2C; [1],1440 nM
same,potency estimated from few doses,ROCK2; [1],1440 nM
same,potency estimated from few doses,STK16; [1],69.2 nM
COc1cc(Nc2nccc(N3CCC(NC(=O)c4cccc(NC(C)=O)c4)C3)n2)cc(OC)c1OC (stereo not shown) [GSK1379754A],potency estimated from few doses,"PIP4K2C; compound concentrations: 100 nM and 1000 nM (sheet 'Samples'), CATDS: 7.8975813686716995E-2",2090 nM
same,potency estimated from few doses,RPS6KB1,1830 nM
Cc1cc(-c2ccnc(Nc3cccc(C#N)c3)n2)cc(C)c1O [GSK1440913A],potency estimated from few doses,"MAPK10; compound concentrations: 100 nM and 1000 nM (sheet 'Samples'), CATDS: 8.7033733779345604E-2",990 nM
same,potency estimated from few doses,"PIP4K2C; compound concentrations: 100 nM and 1000 nM (sheet 'Samples'), CATDS: 0.18719100340522599",168 nM
O=C(O)C(F)(F)F.O=C(O)C(F)(F)F.O=c1[nH]ccc2nc(N[C@@H]3CCCNC3)nc(Nc3ccc(S(=O)(=O)N4CCOCC4)cc3)c12.O=c1[nH]ccc2nc(N[C@@H]3CCCNC3)nc(Nc3ccc(S(=O)(=O)N4CCOCC4)cc3)c12 [GSK2177277A],potency estimated from few doses,"CSNK1A1; compound concentrations: 100 nM and 1000 nM (sheet 'Samples'), CATDS: 1.2484395279946501E-2",150 nM
same,potency estimated from few doses,CSNK1D; CATDS: 1.4345830153399601E-2,107 nM
same,potency estimated from few doses,"FER; compound concentrations: 100 nM and 1000 nM (sheet 'Samples'), CATDS: 8.2739447120601401E-3",507 nM
same,potency estimated from few doses,MARK2; CATDS: 1.4475960848297199E-2,105 nM
same,potency estimated from few doses,"PIP4K2C; compound concentrations: 100 nM and 1000 nM (sheet 'Samples'), CATDS: 6.0874593504341903E-3",2140 nM
same,potency estimated from few doses,PKN2; CATDS: 1.4426641074697899E-2,105 nM
same,potency estimated from few doses,"PRKAA1; compound concentrations: 100 nM and 1000 nM (sheet 'Samples'), CATDS: 9.2771532951669705E-3",345 nM
same,potency estimated from few doses,PRKCA,383 nM
same,potency estimated from few doses,"PRKCQ; compound concentrations: 100 nM and 1000 nM (sheet 'Samples'), CATDS: 6.3096913927369299E-3",1710 nM
same,potency estimated from few doses,"ROCK2; compound concentrations: 100 nM and 1000 nM (sheet 'Samples'), CATDS: 8.2952674328971108E-3",503 nM
same,potency estimated from few doses,"STK16; compound concentrations: 100 nM and 1000 nM (sheet 'Samples'), CATDS: 8.3784020222335102E-3",485 nM
same,potency estimated from few doses,STK3; CATDS: 4.2815354509816599E-2,14.4 nM
same,potency estimated from few doses,TNIK; CATDS: 6.517178775647E-3,1420 nM
c1ccc(-c2n[nH]cc2Nc2ccnc3ccccc23)nc1 [GW694077X],potency estimated from few doses,"CSNK1A1; compound concentrations: 100 nM and 1000 nM (sheet 'Samples'), CATDS: 2.3053021042780501E-2",2030 nM
same,potency estimated from few doses,CSNK1D; CATDS: 2.5323353021981399E-2,1390 nM
same,potency estimated from few doses,"MAPK8; compound concentrations: 100 nM and 1000 nM (sheet 'Samples'), CATDS: 2.3443095841232799E-2",1880 nM
same,potency estimated from few doses,"PIK3CD; compound concentrations: 100 nM and 1000 nM (sheet 'Samples'), CATDS: 5.6537253255213298E-2",148 nM
same,potency estimated from few doses,PKN2; CATDS: 2.23851306081322E-2,2310 nM
COC(=O)c1cccc(NC(=O)NC2CCN(c3ccnc(Nc4cc(OC)c(OC)c(OC)c4)n3)C2)c1 (stereo not shown) [GSK1379767A],potency estimated from few doses,"PIK3CD; compound concentrations: 100 nM and 1000 nM (sheet 'Samples'), CATDS: 0.49933192218353101",112 nM
CC(=O)N[C@@H](Cc1ccc(OP(=O)(O)O)cc1)C(=O)N[C@H]1CCC(=O)N2CCC[C@@H](C(=O)NCc3ccc(Cl)cc3)N2C1=O [RO0325308-000],potency estimated from few doses,ERCC2; [1],39.4 nM
same,potency estimated from few doses,FER; [1],59.5 nM
same,potency estimated from few doses,PIP4K2C; [1],1270 nM
same,potency estimated from few doses,PRKAA1; [1],801 nM
same,potency estimated from few doses,PRKCQ; [1],785 nM
COc1cc[nH]c1/C=C1\C(=O)Nc2ccc(F)c(C#CC3(O)CCNCC3)c21.Cl [RO0282986-001],potency estimated from few doses,"CSNK1A1; compound concentrations: 100 nM and 1000 nM (sheet 'Samples'), CATDS: 9.4699947154489802E-3",1660 nM
same,potency estimated from few doses,"ERCC2; compound concentrations: 100 nM and 1000 nM (sheet 'Samples'), CATDS: 1.0235233347988201E-2",1210 nM
same,potency estimated from few doses,"MAPK10; compound concentrations: 100 nM and 1000 nM (sheet 'Samples'), CATDS: 9.5486825617733494E-3",1600 nM
same,potency estimated from few doses,"MAPK8; compound concentrations: 100 nM and 1000 nM (sheet 'Samples'), CATDS: 1.15534009295916E-2",801 nM
same,potency estimated from few doses,MARK2; CATDS: 1.32977550051059E-2,536 nM
same,potency estimated from few doses,"PRKAA1; compound concentrations: 100 nM and 1000 nM (sheet 'Samples'), CATDS: 1.18517634082691E-2",741 nM
same,potency estimated from few doses,"ROCK2; compound concentrations: 100 nM and 1000 nM (sheet 'Samples'), CATDS: 1.22765922159753E-2",668 nM
same,potency estimated from few doses,"STK16; compound concentrations: 100 nM and 1000 nM (sheet 'Samples'), CATDS: 1.3388611542508999E-2",526 nM
same,potency estimated from few doses,STK3; CATDS: 1.6307369361129399E-2,326 nM
same,potency estimated from few doses,TNIK; CATDS: 1.31715083861153E-2,550 nM
CN(C)CCNC(=O)Nc1ccc(N(C)c2ccnc(Nc3ccc(CS(C)(=O)=O)cc3)n2)cc1.Cl [GW830900A],potency estimated from few doses,PIP4K2C; [1],1840 nM
CS(=O)(=O)Nc1ccc(-c2ccnc3[nH]ccc23)cc1 [GSK993273A],potency estimated from few doses,PIK3CD; [1],183 nM
same,potency estimated from few doses,PIP4K2C; [1],482 nM
c1cnn2ncc(-c3ccnc(Nc4ccc5c(c4)OCCO5)n3)c2c1 [GW806290X],potency estimated from few doses,"CSNK1A1; compound concentrations: 100 nM and 1000 nM (sheet 'Samples'), CATDS: 2.11429118311642E-2",1620 nM
same,potency estimated from few doses,CSNK1D; CATDS: 2.68711493268559E-2,761 nM
same,potency estimated from few doses,"MAPK10; compound concentrations: 100 nM and 1000 nM (sheet 'Samples'), CATDS: 2.29064571505532E-2",1230 nM
same,potency estimated from few doses,"MAPK8; compound concentrations: 100 nM and 1000 nM (sheet 'Samples'), CATDS: 3.07479356857355E-2",532 nM
same,potency estimated from few doses,"PIP4K2C; compound concentrations: 100 nM and 1000 nM (sheet 'Samples'), CATDS: 7.0230989511161995E-2",96.8 nM
